# In ChEMBL document CHEMBL1157539, “Thousands of chemical starting points for antimalarial lead identification” (Nature, 2010):
# Tested on: Plasmodium falciparum
# Assay: GSK_TCMDC: Inhibition of Plasmodium falciparum Dd2 in whole red blood cells, using parasite LDH activity as an index of growth. Test compounds present at 2uM
# Assay type: functional
row,Compound,Inhibition
1,Cc1[nH]cnc1CSCCN/C(=N\C#N)NCCCCCCCCN/C(=N/C#N)NCCSCc1nc[nH]c1C,48%
2,CCC(Cc1cnc2nc(N)nc(N)c2n1)c1ccc(C(=O)N[C@@H](CCC(=O)O)C(=O)O)cc1 (stereo partly specified) [EDATREXATE],98%
3,CCCCNC(=O)[C@H](CC1CCCCC1)NC(=O)c1ccc(O)c(-c2cccc(C(F)(F)F)c2)c1,86%
4,O=C(O)C(F)(F)F.c1ccc(CCNCc2ccc(-c3cccc(-c4nc5ccccc5[nH]4)c3)cc2)nc1,87%
5,CCC(C)(C)c1ccc(N2C(N)=NC(N)=NC2(C)C)cc1.Cl,4%
6,O=C(Nc1cccc(CN2CCN(C(=O)c3cccc(F)c3)CC2)c1)c1ccco1.O=C(O)C(F)(F)F,55%
7,OC(CNCc1ccccc1OCc1ccccc1)c1cc(Br)cs1 (stereo unspecified),88%
8,Cl.c1ccc(COc2ccc(Nc3ncnc4ccc(-c5ccc(CN6CCSCC6)o5)cc34)cc2)cc1,4%
9,S=C(NCCCCCN1CCC(c2c[nH]c3ccccc23)CC1)Nc1cc(Cl)cc(Cl)c1,35%
10,O=C(C=Cc1ccc(Cl)c(Cl)c1)NCCCCCN1CCC(CCNS(=O)(=O)c2ccc(Br)cc2)CC1,0%
11,Cl.NC(=O)c1cnc2cc(-c3ccoc3)ccc2c1Nc1ccc(NC(=O)Nc2ccccc2Cl)cc1,76%
12,COc1cccc(NC(=O)c2cc(C(=O)Nc3cccc(OC)c3)cc([N+](=O)[O-])c2)c1,61%
13,CCOc1cc(C)ccc1NC1CCN(CCCCNC(=O)c2ccc(NC(=O)c3ccc(Cl)cc3)cc2)CC1,70%
14,CCN(CC)CCCN1CCN(C(=O)c2cccc(-c3noc(C(F)(F)F)n3)c2)CC1,74%
15,COc1cccc(-c2ccc(NC(=O)C3CCCN(Cc4cccc(OC)c4O)C3)cc2)c1 (stereo unspecified),78%
16,Nc1ccc2nc(C=Cc3ccc(Cl)cc3)[nH]c2c1,83%
17,CCCCCCN1CCCN(Cc2ccc(C(=O)Nc3ccc(C(C)(C)C)cc3)cc2)CC1.O=C(O)C(F)(F)F,32%
18,Cc1cccc2nc(-c3ccc(-c4cccc(CN5CCCCC5)c4)s3)[nH]c12.O=C(O)C(F)(F)F,92%

row,Compound,Inhibition
1,CN(C)CCCNCc1ccc(-c2ccc(CNCCOc3ccccc3)cc2)cc1.O=C(O)C(F)(F)F,53%
2,O=C(NCc1cccs1)[C@H](Cc1ccccc1)Nc1ccnc(NCCc2ccccc2)n1.O=C(O)C(F)(F)F,59%
3,Cc1nnsc1C(=O)Nc1cccc(-c2ccc(-c3nc4cccc(C)c4[nH]3)s2)c1,44%
4,O=C(Nc1cccc(-c2cccc(-c3nc4cc(C(F)(F)F)ccc4[nH]3)c2)c1)c1cccnc1Cl,58%
5,Cc1nc(N)nc(N)c1-c1ccc(Cl)c(Cl)c1 [METOPRINE],0%
6,COc1ccc(C(=O)C2CC2CN(C)CC(O)c2cc(C)c(OC)cc2C)cc1.O=C(O)C(F)(F)F (stereo unspecified),77%
7,CN1CC[C@@H](Oc2cc(C(=O)NCc3ccc(Cl)c(Cl)c3)ccc2C(F)(F)F)C1.Cl,4%
8,O=C(/C=C/c1ccc(Cl)c(Cl)c1)NC1CCC(CN2CCC(c3cc4ccccc4[nH]3)CC2)CC1 (stereo unspecified),0%
9,O=C(Nc1ccc(Cl)c(C(F)(F)F)c1)N[C@H]1CCN(CCCCCNC(=O)C2CC2c2ccc(Cl)c(Cl)c2)C1 (stereo partly specified),0%
10,N#Cc1ccc(C=NNc2nc3ccccc3[nH]2)cc1,71%
11,O=C(NCCN1CCCCC1)c1ccc(CNC(=O)c2ccc(O)c(-c3cccc(C(F)(F)F)c3)c2)cc1,47%
12,CSc1nc2nc(C)c(Cc3cccc(F)c3)c(C)n2n1,45%
13,CCN1CCCC1CN(Cc1ccc(-c2ccc(C(F)(F)F)cc2)cc1)C(=O)Cn1c(CCc2cccc(F)c2F)nc(=O)c2ccccc21.O=C(O)C(O)C(O)C(=O)O (stereo unspecified),51%
14,O=C(Nc1ccc2c(c1)CCC2)c1ccc(N2CCN(c3ccncc3)CC2)cn1.O=C(O)C(F)(F)F,58%
15,Cc1cccc2nc(-c3ccc(-c4ccc(C(=O)NCCN5CCCC5)cc4)cc3)[nH]c12,77%
16,CCN1CCN(c2cc(C)c3cc(NC(=O)c4ccc(OC)c([N+](=O)[O-])c4)ccc3n2)CC1,93%
17,CC(C)(C)OC(=O)NCc1ccc(Nc2nnc(-c3cccc(OCC(=O)NCc4cc(C(F)(F)F)cc(C(F)(F)F)c4)c3)o2)cc1,19%
18,Cl.N=C(N)Nc1nccc(NCc2ccccc2)n1,48%
